# Data reported in publication PMC7862700, “An all-to-all approach to the identification of sequence-specific readers for epigenetic DNA modifications on cytosine”.
# Key:
# Assay in all cases: DAPPL (digital affinity profiling via proximity ligation, sequencing); 10 mM Tris-HCl pH 7.5, 50 mM NaCl, 1 mM DTT, 4% glycerol, room temperature, 30 min; GST-TFs on glutathione beads, 16-mer random dsDNA library, 0.1% formaldehyde crosslink after washing; high values mean tight binding
# [1] = biological target: T1, FLI1 (Homo sapiens, UniProt Q01543 1-452); conditions: protein: recombinant; tags: N-terminal GST; dsDNA, one strand shown
# T1 sequence: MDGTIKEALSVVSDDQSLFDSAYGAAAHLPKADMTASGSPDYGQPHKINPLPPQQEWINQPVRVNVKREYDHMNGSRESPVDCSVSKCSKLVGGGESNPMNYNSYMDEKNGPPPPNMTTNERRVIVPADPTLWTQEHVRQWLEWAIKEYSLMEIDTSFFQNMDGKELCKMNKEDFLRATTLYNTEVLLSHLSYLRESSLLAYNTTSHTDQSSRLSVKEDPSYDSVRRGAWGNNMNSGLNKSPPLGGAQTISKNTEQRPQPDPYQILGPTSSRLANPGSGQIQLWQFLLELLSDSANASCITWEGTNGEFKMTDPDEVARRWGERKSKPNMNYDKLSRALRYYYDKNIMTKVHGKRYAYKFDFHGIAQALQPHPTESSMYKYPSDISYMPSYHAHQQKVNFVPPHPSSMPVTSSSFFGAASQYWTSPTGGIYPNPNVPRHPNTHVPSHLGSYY
# In short: (§1)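 A tag-only sample was pooled with DNA-barcoded human transcription factors that had been expressed in yeast as GST fusions and captured on glutathione beads. The pools were incubated for 30 min at room temperature with 200 nmole of a random double-stranded 16-mer DNA library in Tris/NaCl/DTT/glycerol buffer, then washed, crosslinked with 0.1% formaldehyde, proximity-ligated (BsaI/T4 ligase, 1 h, 37 °C), PCR-amplified and sequenced on an Illumina NextSeq500. Binding signal is each hexamer's read frequency for a factor divided by its frequency for the tag-only sample.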
# [2] = biological target: T2, ELK1 (Homo sapiens, UniProt P19419 1-428); conditions: protein: recombinant; tags: N-terminal GST; dsDNA, one strand shown
# T2 sequence: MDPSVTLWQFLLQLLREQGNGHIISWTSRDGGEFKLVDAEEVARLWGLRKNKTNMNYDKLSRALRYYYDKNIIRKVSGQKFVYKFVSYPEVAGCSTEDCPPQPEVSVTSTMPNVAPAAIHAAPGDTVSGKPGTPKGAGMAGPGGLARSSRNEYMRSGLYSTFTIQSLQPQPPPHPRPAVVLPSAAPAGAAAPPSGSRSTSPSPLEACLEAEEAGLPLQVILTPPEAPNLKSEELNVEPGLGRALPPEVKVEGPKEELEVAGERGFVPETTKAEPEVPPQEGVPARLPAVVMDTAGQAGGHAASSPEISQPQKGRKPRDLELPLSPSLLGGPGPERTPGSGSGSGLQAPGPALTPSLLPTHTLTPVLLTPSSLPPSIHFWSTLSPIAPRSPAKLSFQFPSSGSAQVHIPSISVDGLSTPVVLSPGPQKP
# In short: as §1
# [3] = biological target: T3, GABPA (Homo sapiens, UniProt Q06546 1-454); conditions: protein: recombinant; tags: N-terminal GST; dsDNA, one strand shown
# T3 sequence: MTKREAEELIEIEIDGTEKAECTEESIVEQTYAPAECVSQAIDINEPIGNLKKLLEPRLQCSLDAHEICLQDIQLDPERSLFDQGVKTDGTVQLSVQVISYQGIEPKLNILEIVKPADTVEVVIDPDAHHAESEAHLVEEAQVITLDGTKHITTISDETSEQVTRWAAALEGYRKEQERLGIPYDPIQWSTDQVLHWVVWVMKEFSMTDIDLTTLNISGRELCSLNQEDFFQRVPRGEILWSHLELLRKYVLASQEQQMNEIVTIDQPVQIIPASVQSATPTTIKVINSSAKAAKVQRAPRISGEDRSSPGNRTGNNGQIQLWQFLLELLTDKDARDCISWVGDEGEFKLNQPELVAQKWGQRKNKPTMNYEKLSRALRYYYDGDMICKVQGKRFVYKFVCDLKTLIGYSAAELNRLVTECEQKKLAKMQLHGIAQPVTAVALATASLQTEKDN
# In short: as §1
# [4] = biological target: T4, ERG (Homo sapiens, UniProt P11308 1-479); conditions: protein: recombinant; tags: N-terminal GST; dsDNA, one strand shown
# T4 sequence: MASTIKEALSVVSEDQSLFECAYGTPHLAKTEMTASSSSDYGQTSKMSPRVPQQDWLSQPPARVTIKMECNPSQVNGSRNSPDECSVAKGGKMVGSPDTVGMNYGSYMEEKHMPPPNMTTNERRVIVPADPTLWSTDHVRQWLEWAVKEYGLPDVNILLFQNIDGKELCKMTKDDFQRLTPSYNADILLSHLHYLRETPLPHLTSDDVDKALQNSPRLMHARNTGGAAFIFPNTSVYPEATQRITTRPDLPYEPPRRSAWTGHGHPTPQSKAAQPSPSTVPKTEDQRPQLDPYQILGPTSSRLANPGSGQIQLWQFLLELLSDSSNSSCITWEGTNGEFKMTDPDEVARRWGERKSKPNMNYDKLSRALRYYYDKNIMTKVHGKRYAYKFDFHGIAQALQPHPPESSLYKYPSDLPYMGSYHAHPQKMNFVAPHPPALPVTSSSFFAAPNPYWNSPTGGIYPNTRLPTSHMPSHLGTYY
# In short: as §1
# [5] = biological target: ELF1 (Homo sapiens, UniProt P32519 1-619); conditions: protein: recombinant; tags: N-terminal GST; dsDNA, one strand shown
# In short: as §1
# [6] = biological target: T5, EHF (Homo sapiens, UniProt Q9NZC4 1-300); conditions: protein: recombinant; tags: N-terminal GST; dsDNA, one strand shown
# T5 sequence: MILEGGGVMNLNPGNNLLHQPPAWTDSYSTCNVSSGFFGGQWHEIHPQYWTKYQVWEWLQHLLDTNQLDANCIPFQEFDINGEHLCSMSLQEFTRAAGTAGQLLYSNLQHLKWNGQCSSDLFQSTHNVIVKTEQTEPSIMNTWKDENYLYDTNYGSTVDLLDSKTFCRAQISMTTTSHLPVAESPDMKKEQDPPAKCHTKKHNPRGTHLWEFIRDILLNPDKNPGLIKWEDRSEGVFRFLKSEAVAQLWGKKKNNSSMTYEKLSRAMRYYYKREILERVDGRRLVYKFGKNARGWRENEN
# In short: as §1
# [7] = biological target: SPI1 (Homo sapiens, UniProt P17947 1-270); conditions: protein: recombinant; tags: N-terminal GST; dsDNA, one strand shown
# In short: as §1
# [8] = biological target: SPIB (Homo sapiens, UniProt Q01892 1-262); conditions: protein: recombinant; tags: N-terminal GST; dsDNA, one strand shown
# In short: as §1
# [9] = biological target: T6, ELK3 (Homo sapiens, UniProt P41970 1-407); conditions: protein: recombinant; tags: N-terminal GST; dsDNA, one strand shown
# T6 sequence: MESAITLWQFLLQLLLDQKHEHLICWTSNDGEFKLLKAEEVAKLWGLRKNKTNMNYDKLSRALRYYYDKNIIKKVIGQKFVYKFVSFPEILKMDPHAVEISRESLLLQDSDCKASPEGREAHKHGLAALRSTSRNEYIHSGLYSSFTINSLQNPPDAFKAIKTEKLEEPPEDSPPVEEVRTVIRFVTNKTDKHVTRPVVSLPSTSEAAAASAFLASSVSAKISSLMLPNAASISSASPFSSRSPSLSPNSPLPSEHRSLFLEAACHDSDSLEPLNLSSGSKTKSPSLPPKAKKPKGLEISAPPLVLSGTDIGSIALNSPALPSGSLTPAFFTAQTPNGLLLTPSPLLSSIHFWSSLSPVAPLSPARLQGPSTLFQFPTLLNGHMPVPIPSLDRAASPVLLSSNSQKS
# In short: as §1
# [10] = biological target: T7, FEV (Homo sapiens, UniProt Q99581 1-238); conditions: protein: recombinant; tags: N-terminal GST; dsDNA, one strand shown
# T7 sequence: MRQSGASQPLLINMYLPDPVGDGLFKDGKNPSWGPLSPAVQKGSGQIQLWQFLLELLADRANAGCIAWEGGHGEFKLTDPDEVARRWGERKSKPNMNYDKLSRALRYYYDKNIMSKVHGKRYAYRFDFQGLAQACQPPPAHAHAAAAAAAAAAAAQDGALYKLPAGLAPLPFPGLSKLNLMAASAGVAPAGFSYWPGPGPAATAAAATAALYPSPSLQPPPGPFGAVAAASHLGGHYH
# In short: as §1
# [11] = biological target: ETV5 (Homo sapiens, UniProt P41161 1-510); conditions: protein: recombinant; tags: N-terminal GST; dsDNA, one strand shown
# In short: as §1
# [12] = biological target: HSF1 (Homo sapiens, UniProt Q00613 1-529); conditions: protein: recombinant; tags: N-terminal GST; chain copies: 3; dsDNA, one strand shown
# In short: as §1
# [13] = biological target: T8, SPIC (Homo sapiens, UniProt Q8N5J4 1-248); conditions: protein: recombinant; tags: N-terminal GST; dsDNA, one strand shown
# T8 sequence: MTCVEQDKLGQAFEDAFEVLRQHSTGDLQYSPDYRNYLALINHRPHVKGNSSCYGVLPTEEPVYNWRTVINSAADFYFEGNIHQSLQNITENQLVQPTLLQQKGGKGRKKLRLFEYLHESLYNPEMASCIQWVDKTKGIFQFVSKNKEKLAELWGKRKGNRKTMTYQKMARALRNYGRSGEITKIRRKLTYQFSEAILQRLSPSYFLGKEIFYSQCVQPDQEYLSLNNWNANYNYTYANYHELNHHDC
# In short: as §1
# [14] = biological target: ELF4 (Homo sapiens, UniProt Q99607 1-663); conditions: protein: recombinant; tags: N-terminal GST; dsDNA, one strand shown
# In short: as §1
# [15] = biological target: T9, ELK4 (Homo sapiens, UniProt P28324-2 1-405); conditions: protein: recombinant; tags: N-terminal GST; dsDNA, one strand shown
# T9 sequence: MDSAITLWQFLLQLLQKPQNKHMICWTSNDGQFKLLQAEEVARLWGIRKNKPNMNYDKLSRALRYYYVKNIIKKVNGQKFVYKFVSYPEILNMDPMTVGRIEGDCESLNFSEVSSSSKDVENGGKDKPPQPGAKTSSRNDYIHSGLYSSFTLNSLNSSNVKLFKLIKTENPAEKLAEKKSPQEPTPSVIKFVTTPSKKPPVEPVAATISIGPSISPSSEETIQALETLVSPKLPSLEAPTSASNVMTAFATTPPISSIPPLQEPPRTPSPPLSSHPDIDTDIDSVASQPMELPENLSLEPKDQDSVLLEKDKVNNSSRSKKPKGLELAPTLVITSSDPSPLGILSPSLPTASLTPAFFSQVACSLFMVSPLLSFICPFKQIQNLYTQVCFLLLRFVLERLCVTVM
# In short: as §1
# [16] = biological target: T10, ETV2 (Homo sapiens, UniProt O00321 1-342); conditions: protein: recombinant; tags: N-terminal GST; dsDNA, one strand shown
# T10 sequence: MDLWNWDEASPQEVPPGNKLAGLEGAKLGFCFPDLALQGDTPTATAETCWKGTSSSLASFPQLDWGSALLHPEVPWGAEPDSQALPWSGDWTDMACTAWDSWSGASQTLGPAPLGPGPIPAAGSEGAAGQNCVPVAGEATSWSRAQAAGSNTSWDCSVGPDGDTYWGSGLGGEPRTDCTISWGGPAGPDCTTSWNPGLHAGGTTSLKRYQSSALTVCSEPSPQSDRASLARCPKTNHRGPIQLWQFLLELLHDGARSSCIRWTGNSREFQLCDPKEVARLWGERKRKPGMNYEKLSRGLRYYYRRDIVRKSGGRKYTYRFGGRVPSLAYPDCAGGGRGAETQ
# In short: as §1
# [17] = biological target: T11, ELF3 (Homo sapiens, UniProt P78545 1-371); conditions: protein: recombinant; tags: N-terminal GST; dsDNA, one strand shown
# T11 sequence: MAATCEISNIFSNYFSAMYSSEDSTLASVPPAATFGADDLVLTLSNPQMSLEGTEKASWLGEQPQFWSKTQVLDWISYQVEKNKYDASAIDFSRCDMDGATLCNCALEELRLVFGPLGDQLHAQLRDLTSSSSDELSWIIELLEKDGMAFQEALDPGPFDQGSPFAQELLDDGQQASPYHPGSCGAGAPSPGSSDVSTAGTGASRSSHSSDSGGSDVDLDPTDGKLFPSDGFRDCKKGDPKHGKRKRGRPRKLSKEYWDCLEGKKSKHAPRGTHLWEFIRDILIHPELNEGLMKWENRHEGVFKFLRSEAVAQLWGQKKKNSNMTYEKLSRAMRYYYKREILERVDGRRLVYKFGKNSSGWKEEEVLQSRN
# In short: as §1
# [18] = biological target: CRX (Homo sapiens, UniProt O43186 1-299); conditions: protein: recombinant; tags: N-terminal GST; dsDNA, one strand shown
# In short: as §1
# [19] = biological target: ETV1 (Homo sapiens, UniProt P50549 1-477); conditions: protein: recombinant; tags: N-terminal GST; dsDNA, one strand shown
# In short: as §1
# Chain of ELF4 (Q99607 whole entry): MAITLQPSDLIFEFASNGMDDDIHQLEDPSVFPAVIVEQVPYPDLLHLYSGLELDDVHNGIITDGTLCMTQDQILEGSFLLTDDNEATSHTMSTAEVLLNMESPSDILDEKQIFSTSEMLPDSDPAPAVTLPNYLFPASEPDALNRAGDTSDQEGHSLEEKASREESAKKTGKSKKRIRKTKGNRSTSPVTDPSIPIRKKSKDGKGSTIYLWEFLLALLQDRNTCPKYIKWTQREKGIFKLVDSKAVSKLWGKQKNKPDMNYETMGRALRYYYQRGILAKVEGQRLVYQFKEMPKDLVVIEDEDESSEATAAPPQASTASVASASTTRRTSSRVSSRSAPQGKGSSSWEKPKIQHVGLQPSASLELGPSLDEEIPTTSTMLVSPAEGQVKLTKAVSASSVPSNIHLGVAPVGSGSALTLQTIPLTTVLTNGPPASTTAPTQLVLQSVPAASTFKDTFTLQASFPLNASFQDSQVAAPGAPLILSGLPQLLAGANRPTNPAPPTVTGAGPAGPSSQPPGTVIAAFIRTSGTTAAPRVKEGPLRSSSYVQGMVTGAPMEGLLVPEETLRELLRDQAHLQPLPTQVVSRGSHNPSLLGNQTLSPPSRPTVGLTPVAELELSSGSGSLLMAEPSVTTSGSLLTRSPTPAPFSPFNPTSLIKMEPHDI
# Chain of CRX (O43186 whole entry): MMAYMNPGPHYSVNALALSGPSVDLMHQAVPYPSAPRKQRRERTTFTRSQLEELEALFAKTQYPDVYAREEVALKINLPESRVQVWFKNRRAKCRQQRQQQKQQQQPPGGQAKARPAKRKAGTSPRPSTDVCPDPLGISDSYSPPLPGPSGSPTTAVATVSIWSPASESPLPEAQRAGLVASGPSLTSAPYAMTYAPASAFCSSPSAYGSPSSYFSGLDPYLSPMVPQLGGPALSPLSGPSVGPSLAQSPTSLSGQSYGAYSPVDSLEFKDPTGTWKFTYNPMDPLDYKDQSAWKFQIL
# Chain of HSF1 (Q00613 whole entry): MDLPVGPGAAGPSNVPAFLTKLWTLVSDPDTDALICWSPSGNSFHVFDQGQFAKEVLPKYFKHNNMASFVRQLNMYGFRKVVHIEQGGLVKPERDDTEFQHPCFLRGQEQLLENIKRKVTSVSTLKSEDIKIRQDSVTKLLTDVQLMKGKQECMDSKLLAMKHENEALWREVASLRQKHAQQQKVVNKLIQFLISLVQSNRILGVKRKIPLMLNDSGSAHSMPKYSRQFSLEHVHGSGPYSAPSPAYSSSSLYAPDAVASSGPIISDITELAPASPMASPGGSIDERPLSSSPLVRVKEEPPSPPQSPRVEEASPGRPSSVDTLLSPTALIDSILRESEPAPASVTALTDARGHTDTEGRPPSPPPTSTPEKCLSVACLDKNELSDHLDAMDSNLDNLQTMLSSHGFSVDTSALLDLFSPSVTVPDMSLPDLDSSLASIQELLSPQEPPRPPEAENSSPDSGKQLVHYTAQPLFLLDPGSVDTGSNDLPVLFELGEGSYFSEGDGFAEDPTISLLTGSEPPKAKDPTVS
# Chain of ETV5 (P41161 whole entry): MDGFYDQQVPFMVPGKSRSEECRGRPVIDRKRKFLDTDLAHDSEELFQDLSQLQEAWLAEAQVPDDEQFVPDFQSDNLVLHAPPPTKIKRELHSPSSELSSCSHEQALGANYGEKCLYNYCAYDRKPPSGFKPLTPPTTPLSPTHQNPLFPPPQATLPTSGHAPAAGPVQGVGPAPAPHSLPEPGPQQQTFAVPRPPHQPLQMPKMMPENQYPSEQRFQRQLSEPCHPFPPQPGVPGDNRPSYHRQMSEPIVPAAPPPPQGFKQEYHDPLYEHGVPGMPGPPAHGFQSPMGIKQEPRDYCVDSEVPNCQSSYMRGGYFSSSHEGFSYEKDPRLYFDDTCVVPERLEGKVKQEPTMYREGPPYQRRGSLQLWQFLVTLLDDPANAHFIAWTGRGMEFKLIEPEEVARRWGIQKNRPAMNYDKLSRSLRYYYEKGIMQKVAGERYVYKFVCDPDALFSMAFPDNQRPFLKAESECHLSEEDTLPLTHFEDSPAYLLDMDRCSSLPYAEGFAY
# Chain of ETV1 (P50549 whole entry): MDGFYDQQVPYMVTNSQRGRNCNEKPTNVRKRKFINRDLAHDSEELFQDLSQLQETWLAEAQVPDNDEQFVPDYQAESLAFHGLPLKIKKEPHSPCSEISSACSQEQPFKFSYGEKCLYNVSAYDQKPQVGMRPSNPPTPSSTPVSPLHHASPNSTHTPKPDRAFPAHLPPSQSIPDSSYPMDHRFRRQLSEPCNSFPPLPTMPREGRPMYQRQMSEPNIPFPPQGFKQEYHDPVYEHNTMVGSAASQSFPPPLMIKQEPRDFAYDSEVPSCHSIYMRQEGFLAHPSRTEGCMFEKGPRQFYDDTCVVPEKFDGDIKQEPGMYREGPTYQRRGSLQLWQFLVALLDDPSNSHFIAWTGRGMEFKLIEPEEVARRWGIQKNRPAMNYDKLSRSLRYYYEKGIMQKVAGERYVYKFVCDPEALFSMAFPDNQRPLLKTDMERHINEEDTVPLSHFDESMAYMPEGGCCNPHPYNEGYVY
# Chain of ELF1 (P32519 whole entry): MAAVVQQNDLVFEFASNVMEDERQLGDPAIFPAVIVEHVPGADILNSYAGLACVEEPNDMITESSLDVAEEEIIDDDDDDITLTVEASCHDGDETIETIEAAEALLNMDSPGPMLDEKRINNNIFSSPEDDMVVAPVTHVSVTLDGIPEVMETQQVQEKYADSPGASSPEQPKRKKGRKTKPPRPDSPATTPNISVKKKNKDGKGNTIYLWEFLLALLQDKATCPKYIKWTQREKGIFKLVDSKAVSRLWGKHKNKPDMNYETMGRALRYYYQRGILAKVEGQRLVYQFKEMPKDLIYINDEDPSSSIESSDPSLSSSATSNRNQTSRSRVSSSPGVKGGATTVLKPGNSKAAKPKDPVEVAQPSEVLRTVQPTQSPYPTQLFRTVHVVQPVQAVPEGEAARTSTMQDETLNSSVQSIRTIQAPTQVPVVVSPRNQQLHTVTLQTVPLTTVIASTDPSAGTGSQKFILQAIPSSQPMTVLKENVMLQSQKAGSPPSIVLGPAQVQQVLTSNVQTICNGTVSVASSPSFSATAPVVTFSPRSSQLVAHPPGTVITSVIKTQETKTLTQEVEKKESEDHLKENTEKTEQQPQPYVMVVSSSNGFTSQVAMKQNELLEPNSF
# Chain of SPIB (Q01892 whole entry): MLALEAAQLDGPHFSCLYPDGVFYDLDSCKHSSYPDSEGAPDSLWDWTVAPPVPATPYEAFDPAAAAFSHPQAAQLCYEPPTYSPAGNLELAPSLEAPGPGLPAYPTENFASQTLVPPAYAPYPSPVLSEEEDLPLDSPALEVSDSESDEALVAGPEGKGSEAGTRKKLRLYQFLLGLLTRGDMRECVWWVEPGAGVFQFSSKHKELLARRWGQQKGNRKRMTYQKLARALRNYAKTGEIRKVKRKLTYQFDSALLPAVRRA
sequence,measurement,setting,value
TATTTC,binding signal,[1],"2.04 fold enrichment (6-mer frequency, TF over GST control)"
same,binding signal,[2],"2.09 fold enrichment (6-mer frequency, TF over GST control)"
same,binding signal,[3],"2.06 fold enrichment (6-mer frequency, TF over GST control)"
same,binding signal,[4],"2.32 fold enrichment (6-mer frequency, TF over GST control)"
same,binding signal,[5],"2.06 fold enrichment (6-mer frequency, TF over GST control)"
same,binding signal,[6],"2.21 fold enrichment (6-mer frequency, TF over GST control)"
same,binding signal,[7],"2.02 fold enrichment (6-mer frequency, TF over GST control)"
same,binding signal,[8],"2.19 fold enrichment (6-mer frequency, TF over GST control)"
same,binding signal,[9],"2.21 fold enrichment (6-mer frequency, TF over GST control)"
same,binding signal,[10],"2.32 fold enrichment (6-mer frequency, TF over GST control)"
same,binding signal,[11],"2.13 fold enrichment (6-mer frequency, TF over GST control)"
same,binding signal,[12],"1.69 fold enrichment (6-mer frequency, TF over GST control)"
same,binding signal,[13],"2.38 fold enrichment (6-mer frequency, TF over GST control)"
same,binding signal,[14],"2.01 fold enrichment (6-mer frequency, TF over GST control)"
same,binding signal,[15],"2.24 fold enrichment (6-mer frequency, TF over GST control)"
same,binding signal,[16],"2.11 fold enrichment (6-mer frequency, TF over GST control)"
same,binding signal,[17],"2.09 fold enrichment (6-mer frequency, TF over GST control)"
same,binding signal,[18],"1.64 fold enrichment (6-mer frequency, TF over GST control)"
same,binding signal,[19],"2.14 fold enrichment (6-mer frequency, TF over GST control)"
